TTR transcr act – TTR transcription activators in neuroblastoma reporter cells, primary screen, cell-based, luminescence, SH-SY5Y, TTR promoter Gaussia luciferase; 100% = recombinant luciferase protein wells; activation, % at 16.7 µM; AID 1117267, 2014; 92,000 tested, 1.3% active;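 active = activation above the mean of all tested compounds plus 3 SD, cut at about 9.5% in these data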;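 note: cells exposed to compounds for one day before reading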
TTR inh HuH7 – TTR promoter reporter inhibitors in hepatoma cells, counter-screen for TTR transcription activator project, cell-based, luminescence, HuH7 hepatoma. shares compounds with TTR transcr act. HuH7 TTR promoter-Gaussia luciferase reporter. inhibition, % at 16.7 µM. 1,100 tested, 4% active. AID 1117279, 2014;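 active = average inhibition above the solvent-only control wells' mean plus 3 SD, cut at about 15% in these data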;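 note: inhibitors lower well luminescence so higher value means more inhibition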
TTR act confirm – TTR transcription activators, retest, confirmation, cell-based, luminescence, SH-SY5Y, triplicate; shares compounds with TTR transcr act; SHSY5Y TTR promoter Gaussia luciferase; 100% = purified Lucia enzyme wells, no cells; activation, % at 16.7 µM; 1,100 tested, under 10 active; AID 1117280, 2014;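 active = mean activation above a set limit taken from the earlier primary screen, cut at about 11% in these data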
Large screens that a line does not name were inactive (follow-up assays come after a bar, where shown). The entries come from a sample that favours hits as a whole.

Cn1nnnc1SCC(=O)N1CCCc2ccccc21	none
COC[C@H]1CCCN1c1ccc2c(c1)OCCCN(C1CC1)S2(=O)=O	none
COC(=O)[C@]12C[C@H](CC(=O)N3CCCCC3)C(=O)N(Cc3ccco3)C1=C[C@H](COCc1ccccc1)O[C@@H]2C	none
CCC1(CC)C(=O)N=C2c3ccccc3C(=O)N21	TTR transcr act 47.8 | TTR inh HuH7 inactive | TTR act confirm inactive
CCN1C(=O)c2cccc3c(NC(=O)c4ccc(S(=O)(=O)N(C)C)cc4)ccc1c23	TTR transcr act 9.9 | TTR inh HuH7 inactive | TTR act confirm inactive
CCCCCCCC(=O)N[C@H]1CC[C@@]23CCCN2C(=O)CCC[C@H]3[C@H]1CCC	none
N#Cc1cccc(NC(=O)CCn2ccnc2)c1	none
CCCC(=O)NNC(=O)c1ccoc1C	TTR transcr act 17 | TTR inh HuH7 inactive | TTR act confirm inactive
CNc1nc(N)nc(-c2cc(Cl)ccc2OC)n1	none
CCCCNC(=O)C[C@H]1C[C@@]2(C(=O)OC)C(=C[C@H](COCc3ccccc3)O[C@@H]2C)N(Cc2ccccc2)C1=O	none
O=C(Nc1ccc2ccccc2c1)C1CC2CCC1C2 (stereo not drawn)	none
c1ccc(CNC23CC4CC(CC(C4)C2)C3)nc1	none
COc1ccc(CN2C(=O)CN(S(C)(=O)=O)CC2(C)C(=O)Nc2ccc3c(c2)OCCO3)cc1OC (stereo not drawn)	none
O=C(/C=C/c1ccc(Cl)c([N+](=O)[O-])c1)Nc1ccc(N2CCCC2)cc1	none
COc1cccc(C2NC(=O)NC(C)=C2C(=O)Nc2ccc(C)cc2)c1 (stereo not drawn)	TTR transcr act 21 | TTR inh HuH7 inactive | TTR act confirm inactive
COC(=O)[C@]12C[C@H](CC(=O)NCc3ccc(OC)c(OC)c3)C(=O)N(Cc3ccc(Cl)cc3Cl)C1=C[C@H](COCc1ccccc1)O[C@@H]2C	none
C[C@H]1[C@H](N(C)C)CC[C@@]23CCCN2C(=O)CCC[C@@H]13	none
Cc1ccc(-c2[nH]c(-c3ccc(C(=O)O)cc3)nc2-c2ccccc2)cc1	TTR transcr act 12 | TTR inh HuH7 inactive | TTR act confirm inactive
CCCSc1cc(=O)n(-c2ccccc2)nc1C(=O)O	none
CN(Cc1ccccc1)C(=O)c1[nH]cnc1C(=O)NCC(=O)OC(C)(C)C	TTR transcr act 11 | TTR inh HuH7 inactive | TTR act confirm 22
Cc1ccccc1CN1N=C(/C=C/c2ccccc2)CCC1=O	none
O=C(Nc1ccc(OCc2ccccc2)cc1)Nc1nnc([C@@H]2C[C@H](O)[C@@H](CO)O2)s1	none
CC1(c2nnnn2-c2ccc3ccccc3c2)CSCC(=O)N1C1CC1 (stereo not drawn)	none
CCOc1ccccc1NC(=S)N1CCN(c2ccccc2F)CC1	none
CC(=O)N1C(C)(C)CC(=NOC(=O)c2ccccc2)CC1(C)C	none
CC1CCN(c2ncccc2C(=O)O)CC1	none
CCOC(=O)c1c(C)n(C)c2ccc(OCC(O)CNC(CC)CO)cc12 (stereo not drawn)	TTR transcr act 14 | TTR inh HuH7 inactive | TTR act confirm inactive
CC(=O)N(Cc1ccco1)C1(C(=O)NC2CCCCC2)CCCCC1	TTR transcr act 10
CCN1C(=O)[C@H]2[C@@H](c3ccccc3)N[C@]3(CCCN(Cc4ccccc4)C3=O)[C@H]2C1=O	none
COC(=O)[C@]12C[C@H](CC(=O)NCc3ccc(OC)c(OC)c3)C(=O)N(Cc3ccc4c(c3)OCO4)C1=C[C@H](C(C)C)O[C@@H]2C1CC1	none
N=c1c2c(ccn1CCCc1ccccc1)Oc1ccc3ccccc3c1C2c1ccccc1 (stereo not drawn)	none
COC(=O)[C@@]1(C(C)C)N=C(c2cc(OC)c(OC)c(OC)c2)[C@]2(O1)C(=O)N(Cc1cn(Cc3ccccc3)nn1)c1ccc(F)cc12	none
CC(C)CCN1CCC[C@]2(N[C@H](c3ccccc3)[C@@H]3C(=O)N(Cc4ccccc4)C(=O)[C@@H]32)C1=O	none
O=C(OCc1cn(Cc2cccc(F)c2F)nn1)N1CCOCC1	none
O=C(NCc1cccs1)O[C@H]1CC[C@@]23CCCN2C(=O)CCC[C@H]3C1	none
COc1ccc2c3c([nH]c2c1)[C@]1(CCNC=O)Nc2ccccc2C1=NCC3	none
COC(=O)C1CCN(C(=O)/C=C/c2ccc3c(c2)OCO3)CC1	none
C[C@@H]1CCCN1c1cccc2c1S(=O)(=O)N(C1CC1)CCCO2	none
Cc1ccc(F)cc1CNC(=O)C1CCC(=O)N(CCc2ccccc2)C1 (stereo not drawn)	none
O=C(Nc1ccc(Br)cc1)OC1CC2CC1[C@H]1CCCCN1[C@H]2Cc1ccccc1 (stereo partly drawn)	none
